PubChem BioAssay (NCI)
The panel holds about 83,000 compounds, 20% with a hit somewhere; the sample as a whole holds those more often.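 A percent growth of 40 corresponds to 60% growth inhibition; 0 means no net growth; -100 means all cells died. Active threshold: below 10.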 Calls of active or inactive are those of the source.

Key:
Experiment in all cases: NCI-60 one-dose screen, 48 h (100 = growth as untreated, 0 = no growth, -100 = all killed)
Conditions in all cases: 10 µM unless noted
NCI-H23 lung = system: NCI-H23 lung
NCI-H226 lung = system: NCI-H226 lung
NCI-H322M lung = system: NCI-H322M lung
HOP-62 NSCLC = system: HOP-62 NSCLC
NCI-H460 lung = system: NCI-H460 lung
HOP-92 NSCLC = system: HOP-92 NSCLC
NCI-H522 lung = system: NCI-H522 lung
A549/ATCC NSCLC = system: A549/ATCC NSCLC
786-0 renal = system: 786-0 renal
COLO 205 colon = system: COLO 205 colon
DU-145 prostate = system: DU-145 prostate
K-562 leukemia = system: K-562 leukemia
MALME-3M melanoma = system: MALME-3M melanoma
MDA-MB-231 breast = system: MDA-MB-231 breast
RXF 393 renal = system: RXF 393 renal
SF-268 CNS = system: SF-268 CNS
SF-295 CNS = system: SF-295 CNS
SF-539 CNS = system: SF-539 CNS
UACC-257 melanoma = system: UACC-257 melanoma
M14 melanoma = system: M14 melanoma

Measured: growth

NC1=C(Cl)C(=O)c2ccc(S(N)(=O)=O)cc2C1=O
active: NCI-H23 lung -49.8% | NCI-H226 lung -51% | NCI-H322M lung -97% | HOP-62 NSCLC -68.2% | NCI-H460 lung -65.8% | HOP-92 NSCLC -58.1% | NCI-H522 lung -84.1% | A549/ATCC NSCLC -53.7% | 786-0 renal -29.8% | COLO 205 colon -90.3% | DU-145 prostate -90.1% | K-562 leukemia -12.7% | MALME-3M melanoma -96.1% | MDA-MB-231 breast -3.41% | RXF 393 renal -99.2% | SF-268 CNS -74.4% | SF-295 CNS -86.1% | SF-539 CNS -84.5% | UACC-257 melanoma -95.3% | M14 melanoma -89.6%

Cn1c(O)c(N=NC(=O)c2cc(-c3ccccc3)on2)c2ccccc21
inactive: NCI-H23 lung 88.5% | NCI-H226 lung 88.4% | NCI-H322M lung 108% | HOP-62 NSCLC 102% | NCI-H460 lung 100% | HOP-92 NSCLC 105% | NCI-H522 lung 89.9% | A549/ATCC NSCLC 108% | 786-0 renal 100% | COLO 205 colon 130% | DU-145 prostate 107% | K-562 leukemia 116% | MALME-3M melanoma 88.7% | MDA-MB-231 breast 95.6% | RXF 393 renal 104% | SF-268 CNS 100% | SF-295 CNS 99.8% | SF-539 CNS 99.9% | UACC-257 melanoma 119% | M14 melanoma 101%

O=C(N=Nc1c(O)[nH]c2ccc(Br)cc12)c1cc(-c2ccccc2)on1
inactive: NCI-H23 lung 96.9% | NCI-H226 lung 99.8% | NCI-H322M lung 108% | HOP-62 NSCLC 102% | NCI-H460 lung 101% | HOP-92 NSCLC 96.8% | NCI-H522 lung 85% | A549/ATCC NSCLC 103% | 786-0 renal 105% | COLO 205 colon 125% | DU-145 prostate 110% | K-562 leukemia 109% | MALME-3M melanoma 89.5% | MDA-MB-231 breast 100% | RXF 393 renal 117% | SF-268 CNS 100% | SF-295 CNS 97.1% | SF-539 CNS 97.6% | UACC-257 melanoma 110% | M14 melanoma 104%

Cc1ccc2c(C(C[N+](=O)[O-])c3ccccc3F)c(-c3ccccc3)[nH]c2c1 (stereo not given)
inactive: NCI-H23 lung 56.9% | NCI-H226 lung 58.6% | NCI-H322M lung 68.5% | HOP-62 NSCLC 36.2% | NCI-H460 lung 20.9% | HOP-92 NSCLC 45.8% | A549/ATCC NSCLC 35.2% | 786-0 renal 56.7% | COLO 205 colon 32.3% | DU-145 prostate 66.2% | K-562 leukemia 11.8% | MALME-3M melanoma 46.1% | MDA-MB-231 breast 61.4% | RXF 393 renal 63.6% | SF-268 CNS 46.7% | SF-295 CNS 17.6% | SF-539 CNS 52.3% | UACC-257 melanoma 46.9% | M14 melanoma 26.2%
active: NCI-H522 lung -17.2%

COc1cccc(-c2nc3sccn3c2-c2ccnc(NCCCNS(=O)(=O)c3cccc(F)c3)c2)c1
active: SF-295 CNS 9.57%
inactive: NCI-H23 lung 21.3% | NCI-H226 lung 19.1% | NCI-H322M lung 72% | HOP-62 NSCLC 33.4% | NCI-H460 lung 44.9% | HOP-92 NSCLC 49.5% | NCI-H522 lung 18.1% | A549/ATCC NSCLC 18.1% | 786-0 renal 52.6% | COLO 205 colon 19% | DU-145 prostate 31.9% | K-562 leukemia 11.4% | MALME-3M melanoma 28.1% | MDA-MB-231 breast 65.4% | RXF 393 renal 66.7% | SF-268 CNS 40.9% | SF-539 CNS 70% | UACC-257 melanoma 20.6% | M14 melanoma 10.9%

COc1cc(CNc2oc(-c3ccccc3)c(-c3ccccc3)c2C#N)cc(CN2CCN(C)CC2)c1O
active: K-562 leukemia -9.86% | UACC-257 melanoma -4.26% | M14 melanoma -62.2%
inactive: NCI-H23 lung 73.1% | NCI-H226 lung 88% | NCI-H322M lung 89.2% | HOP-62 NSCLC 79.2% | NCI-H460 lung 33.4% | HOP-92 NSCLC 43.9% | NCI-H522 lung 71.5% | A549/ATCC NSCLC 56.8% | 786-0 renal 67.2% | COLO 205 colon 54.3% | DU-145 prostate 59.9% | MALME-3M melanoma 20.6% | MDA-MB-231 breast 75.3% | RXF 393 renal 42.8% | SF-268 CNS 69.8% | SF-295 CNS 51.7% | SF-539 CNS 71.3%

C=C(C)C1CC(O)C2(C)CCCC3C2C1CC(C)C3(C)CC/C(C)=C/C(O)C1CCC(=O)c2c(OC)cc(OC)cc21 (stereo not given)
inactive: NCI-H23 lung 48.9% | NCI-H226 lung 71.2% | NCI-H322M lung 78.9% | HOP-62 NSCLC 46.7% | NCI-H460 lung 14.7% | HOP-92 NSCLC 58.5% | NCI-H522 lung 53.6% | A549/ATCC NSCLC 30.8% | 786-0 renal 58% | COLO 205 colon 40.8% | DU-145 prostate 43.3% | K-562 leukemia 22% | MALME-3M melanoma 52% | MDA-MB-231 breast 48.6% | RXF 393 renal 52.7% | SF-268 CNS 44.5% | SF-295 CNS 41.4% | SF-539 CNS 50.8% | UACC-257 melanoma 12.6% | M14 melanoma 72.7%

O=C1NC(=Nc2ccc(O)cc2)S/C1=C\c1cccc(Cl)c1
inactive: NCI-H23 lung 88.2% | NCI-H226 lung 102% | NCI-H322M lung 83.7% | HOP-62 NSCLC 76.1% | NCI-H460 lung 86.3% | HOP-92 NSCLC 72.5% | NCI-H522 lung 76.3% | A549/ATCC NSCLC 54.9% | 786-0 renal 67.1% | COLO 205 colon 102% | DU-145 prostate 84.5% | K-562 leukemia 21.9% | MALME-3M melanoma 88.7% | MDA-MB-231 breast 96.2% | RXF 393 renal 75.1% | SF-268 CNS 74.1% | SF-295 CNS 69.1% | SF-539 CNS 68.6% | UACC-257 melanoma 95.9% | M14 melanoma 56.7%

O=C(CCl)Oc1ccc(-c2ccccc2)c(Br)c1
inactive: NCI-H23 lung 100% | NCI-H226 lung 96.4% | NCI-H322M lung 105% | HOP-62 NSCLC 107% | NCI-H460 lung 104% | HOP-92 NSCLC 92% | NCI-H522 lung 107% | A549/ATCC NSCLC 106% | 786-0 renal 105% | COLO 205 colon 108% | DU-145 prostate 104% | K-562 leukemia 103% | MALME-3M melanoma 107% | MDA-MB-231 breast 109% | RXF 393 renal 106% | SF-268 CNS 104% | SF-295 CNS 107% | SF-539 CNS 99.4% | UACC-257 melanoma 106% | M14 melanoma 103%

C=C1c2nc3ccccc3n2C=C(c2ccc(OC)cc2)N1Cc1ccccc1
inactive: NCI-H23 lung 81.3% | NCI-H226 lung 102% | NCI-H322M lung 102% | HOP-62 NSCLC 136% | NCI-H460 lung 90.8% | HOP-92 NSCLC 95.9% | NCI-H522 lung 64.5% | A549/ATCC NSCLC 96% | 786-0 renal 83.6% | COLO 205 colon 92.8% | DU-145 prostate 103% | K-562 leukemia 73.5% | MALME-3M melanoma 109% | MDA-MB-231 breast 100% | RXF 393 renal 101% | SF-268 CNS 89.2% | SF-295 CNS 103% | SF-539 CNS 115% | UACC-257 melanoma 97.1% | M14 melanoma 98.1%

CCc1nnc(CNc2ccc(Cl)cc2)o1
inactive: NCI-H23 lung 105% | NCI-H226 lung 93.2% | NCI-H322M lung 92% | HOP-62 NSCLC 111% | NCI-H460 lung 100% | HOP-92 NSCLC 102% | NCI-H522 lung 89.9% | A549/ATCC NSCLC 94.4% | 786-0 renal 97.4% | COLO 205 colon 106% | DU-145 prostate 108% | K-562 leukemia 86.3% | MALME-3M melanoma 95.6% | MDA-MB-231 breast 94.4% | RXF 393 renal 113% | SF-268 CNS 96.4% | SF-295 CNS 102% | SF-539 CNS 97% | UACC-257 melanoma 103% | M14 melanoma 95.1%

Cc1ccc2c(C(C[N+](=O)[O-])c3ccco3)c(-c3ccccc3)[nH]c2c1 (stereo not given)
inactive: NCI-H23 lung 51.3% | NCI-H226 lung 46.5% | NCI-H322M lung 53.3% | HOP-62 NSCLC 24% | NCI-H460 lung 13.9% | HOP-92 NSCLC 39.9% | A549/ATCC NSCLC 33.3% | 786-0 renal 31.2% | COLO 205 colon 21.8% | DU-145 prostate 49.6% | K-562 leukemia 11.5% | MALME-3M melanoma 47.1% | MDA-MB-231 breast 41.8% | RXF 393 renal 35.2% | SF-268 CNS 37.8% | SF-539 CNS 20.4% | UACC-257 melanoma 43.4%
active: NCI-H522 lung -11.7% | SF-295 CNS 7.56% | M14 melanoma 7.34%

O=C(Cc1ccccc1Nc1c(Cl)cccc1Cl)NN1C(=O)/C(=C/c2ccc(Br)cc2)SC1=S
inactive: NCI-H23 lung 97.5% | NCI-H226 lung 95.6% | NCI-H322M lung 98.7% | HOP-62 NSCLC 104% | NCI-H460 lung 104% | HOP-92 NSCLC 103% | NCI-H522 lung 93.9% | A549/ATCC NSCLC 99.5% | 786-0 renal 98.9% | COLO 205 colon 105% | DU-145 prostate 109% | K-562 leukemia 100% | MALME-3M melanoma 100% | MDA-MB-231 breast 103% | RXF 393 renal 111% | SF-268 CNS 96.8% | SF-295 CNS 101% | SF-539 CNS 93.6% | UACC-257 melanoma 103% | M14 melanoma 103%

COc1ccc2c(c1)c(-c1nonc1-c1cn(C)c3ccccc13)cn2C
active: NCI-H522 lung 9.96% | RXF 393 renal -9.91% | SF-539 CNS -9.13%
inactive: NCI-H23 lung 27.9% | NCI-H226 lung 27.3% | NCI-H322M lung 42.2% | HOP-62 NSCLC 33.1% | NCI-H460 lung 16.3% | HOP-92 NSCLC 47.8% | A549/ATCC NSCLC 30.3% | 786-0 renal 44.2% | COLO 205 colon 17.7% | DU-145 prostate 14.7% | K-562 leukemia 10.5% | MALME-3M melanoma 51.9% | MDA-MB-231 breast 28.4% | SF-268 CNS 63% | SF-295 CNS 32% | UACC-257 melanoma 66.5% | M14 melanoma 24.4%

COc1ccc(/C=C/C(=O)c2ccc(O)c(CN3CCN(c4cc5c(cc4F)c(=O)c(C(=O)O)cn5C4CC4)CC3)c2)cc1
inactive: NCI-H23 lung 37.7% | NCI-H226 lung 52.2% | NCI-H322M lung 22.6% | HOP-62 NSCLC 19.5% | NCI-H460 lung 51.4% | HOP-92 NSCLC 10.1% | NCI-H522 lung 16.9% | A549/ATCC NSCLC 22.3% | 786-0 renal 27.8% | COLO 205 colon 102% | DU-145 prostate 27.8% | K-562 leukemia 20.3% | MALME-3M melanoma 30.4% | MDA-MB-231 breast 50.6% | RXF 393 renal 28.3% | SF-268 CNS 30.3% | SF-295 CNS 13.1% | SF-539 CNS 18.8% | UACC-257 melanoma 42% | M14 melanoma 30.9%
